High-throughput results (PubChem)
DT40 TDP1 no CPT = qHTS for Inhibitors of human tyrosyl-DNA phosphodiesterase 1 (TDP1): qHTS in cells in absence of CPT | DT40 Tdp1-/- hTDP1 cells, no CPT, ATP luminescence, 48 h | Potency, µM (titrated, usually from 46.2 µM), hits mostly inhibitors | 420,000 tested, 15% active | AID 686978, 2013; note: nearly all actives have a fitted effect of over 55% in size
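Chicken DT40 Tdp1-/- cells complemented with human TDP1, screened without camptothecin (DMSO vehicle only), 400 cells/well. Compounds pin-transferred, cells incubated at 37 °C for at least 48 hr. Growth read as ATP-dependent luminescence (CellTiter-Glo, 30 min at RT).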
TDP1 inh = TDP1 (human) enzyme inhibition | Q9NUW8 | recombinant TDP1, AlphaScreen DNA substrate cleavage | Potency, µM (series often up to 130 µM), most hits filed as inhibitors | 350,000 tested, 0.28% active | AID 485290; note: nearly all actives have a fitted effect of over 40% in size
Target sequence (Q9NUW8 whole entry, looked up): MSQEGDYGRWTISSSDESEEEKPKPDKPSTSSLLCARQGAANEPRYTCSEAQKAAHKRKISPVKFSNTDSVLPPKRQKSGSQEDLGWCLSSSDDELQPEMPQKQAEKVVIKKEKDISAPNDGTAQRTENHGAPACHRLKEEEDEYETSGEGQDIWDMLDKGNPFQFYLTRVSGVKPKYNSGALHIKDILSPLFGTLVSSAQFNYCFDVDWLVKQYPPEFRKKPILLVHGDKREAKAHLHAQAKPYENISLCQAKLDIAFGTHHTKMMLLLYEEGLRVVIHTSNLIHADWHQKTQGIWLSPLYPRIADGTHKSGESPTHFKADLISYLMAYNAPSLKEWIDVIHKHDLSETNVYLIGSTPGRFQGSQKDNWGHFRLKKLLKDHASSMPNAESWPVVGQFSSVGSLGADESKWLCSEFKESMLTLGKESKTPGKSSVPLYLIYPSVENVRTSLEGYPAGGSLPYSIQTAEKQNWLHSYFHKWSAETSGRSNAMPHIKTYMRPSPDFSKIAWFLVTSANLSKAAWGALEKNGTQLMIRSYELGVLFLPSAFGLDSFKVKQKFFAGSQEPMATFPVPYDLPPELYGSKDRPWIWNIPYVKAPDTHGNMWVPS
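Steps: enzyme plus compound, 15 min RT; add biotin/phosphotyrosine-FITC oligonucleotide (15 nM final), react 5 min; add donor/acceptor beads (10 ug/ml final), 10 min; read AlphaScreen. Tdp1 at 1 nM final.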
ClpP mod = qHTS Assay for Activators of ClpP. ATP-dependent Clp protease proteolytic subunit (Bacillus subtilis (strain 168)), P80244. purified B. subtilis ClpP, FRET peptide cleavage, 20 min. Potency, µM (doses to about 57.5 µM). 340,000 tested, 1.9% active; active = well fitted falling curve with a large enough effect; inconclusive = small, poorly fitted or top-dose-only effect; inactive = no such curve, though single readings can be large or run the other way; note: the source files actives as falling curves though it sought activators and does not explain the sign; nearly all actives have a fitted effect of over 65% in size
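Purified B. subtilis ClpP, 10 microg/mL final in Tris/HCl pH8 with KCl, BSA, glycerol and Tween-20, cleaved an Abz/nitrotyrosine-quenched decapeptide. Fluorescence (ex 320, em 430) was read at 0 and 20 min at room temperature. Delta was normalized to 5.8 microM ADEP and DMSO/no-enzyme controls.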
TDP1 cell CPT = DT40-hTDP1 cell growth loss with CPT; chicken DT40 Tdp1-/-;hTDP1 cells + 20 nM CPT, ATP luminescence, 48 h; 420,000 tested, 12% active; Potency, µM (series often up to 46.2 µM), hits mostly inhibitors; AID 686979; note: nearly all actives have a fitted effect of over 55% in size
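Chicken DT40 Tdp1-/- cells complemented with human TDP1, 400 cells/well, exposed to compounds plus 20 nM camptothecin for at least 48 h at 37 C; viability read as ATP content by CellTiter-Glo luminescence.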
Hits are given with their value; i = inactive; ? = inconclusive; nt = not tested or not shown; [ ] = another dose, or the depositor's remark. A selection: hits, their analogues and other compounds. The true share with any hit is near 17%. Unless noted, calls come from the whole dose curve; as a rule, active = well fitted curve in the direction sought with a large enough effect; inconclusive = small, poorly fitted or top-dose-only effect, or another doubt; inactive = no such curve, though single readings can be large; an effect the other way counts as inactive or inconclusive.

SMILES	DT40 TDP1 no CPT	TDP1 inh	ClpP mod	TDP1 cell CPT
CCCCNC(=O)c1cc2cc(CC)ccc2[nH]1	i	i	i	i
COc1cc(NC(=O)COc2ccc(-n3ccnc3)cc2)cc(OC)c1	?	i	nt	?
S=c1c2c(nc3nc[nH]n13)CCC2	21µM	i	i	?
COc1ccc(N/C=C\C(=O)c2ccc3c(c2)OCO3)cc1OC	i	i	i	i
COc1cccc(CNc2nc3cc(-c4ccc(OC)c(OC)c4)sc3c(=O)n2C)c1	i	nt	i	i
COCCOC(=O)C1=C(C)NC(C)=C(C(=O)OC/C=C/c2ccccc2)C1c1cccc([N+](=O)[O-])c1 (stereo not drawn)	?	i	nt	?
COc1ccc(NC(=O)C(=O)NCC2CCCN2S(=O)(=O)c2cc(C)ccc2C)cc1 (stereo not drawn)	2.6µM	i	i	4.1µM
COCCNc1nnc(Cc2ccccc2)c(=O)[nH]1	i	nt	nt	i
CCCCN(C)C(=O)c1ccc2c(c1)N(Cc1cccc(F)c1)C(=O)c1ccccc1S2	?	i	i	?
O[C@@H]1CO[C@H]2C1OC[C@@H]2O (stereo partly drawn)	nt	i	nt	nt
CCOc1ccc(C(=O)c2cn(CC(=O)Nc3ccc(OC)cc3)c3cc4c(cc3c2=O)OCO4)cc1	i	i	i	?
COC(=O)c1[nH]c2c(c1C)C(=O)CC(c1ccc(OC)cc1)C2 (stereo not drawn)	?	nt	nt	i
CCc1cccc(CC)c1NC(=O)CSc1nc2ccc(N3C(=O)C4C5C=CC(C5)C4C3=O)cc2s1 (stereo not drawn)	18.4µM	i	i	20.6µM
CCC1CN(C(=O)NCc2ccc(C)cc2)c2cc(Cl)ccc2O1 (stereo not drawn)	23.1µM	i	i	20.6µM
O=C(O)c1ccc(NC(=S)NC(NC(=O)c2ccco2)C(Cl)(Cl)Cl)cc1 (stereo not drawn)	i	i	i	i
CS(=O)(=O)N(CC(=O)Nc1ccccc1C(=O)NCc1ccco1)c1ccc2c(c1)OCCO2	?	i	i	18µM
Cc1ccccc1OCC(=O)Nc1ccc(C(=O)OCc2cc(=O)n3c(C)csc3n2)cc1	i	i	i	i
O=C(CSc1c2c(nc3cc(Cl)ccc13)CCCC2)NCc1ccco1	16.4µM	i	i	23.1µM
Cc1cccc(C)c1NC(=O)C(c1ccccc1)N1CCC2(CC1)OCCO2 (stereo not drawn)	i	nt	i	i
Cn1nnnc1SCCCNCc1ccc(-c2ccc(Br)cc2)o1	?	i	i	21µM
CCOc1ccc(S(=O)(=O)NCc2cccn2Cc2cccc(C)c2)cc1	?	i	i	?
CCN1C(=O)[C@H]2[C@@H](c3ccc(-c4cc(C(C)=O)cs4)cc3)N3CCC[C@@]3(C(=O)OC)[C@H]2C1=O	23µM	i	i	?
O=C(Nc1cccc(S(=O)(=O)c2cccc(NC(=O)C3CC3)c2)c1)C1CC1	20.6µM	i	i	20.6µM
CN(c1cccc(NC(=O)CN(c2ccc(C34CC5CC(CC(C5)C3)C4)cc2)S(C)(=O)=O)c1)S(C)(=O)=O	21µM	i	i	18µM
COc1ccc(/C=C/C(=O)NCCSCc2ccco2)cc1OC	?	i	i	?
SMILES	DT40 TDP1 no CPT	TDP1 inh	ClpP mod	TDP1 cell CPT
CCN1C=CC(=C2C(=O)c3ccccc3C2=O)C=C1	15µM	i	i	16µM
Cc1ccc(C2(C)NC(=O)N(CC(=O)Nc3cc(S(=O)(=O)N4CCCCC4)ccc3OC(C)C)C2=O)cc1 (stereo not drawn)	?	i[0.505 µM]	i	?
COCCOC(=O)C1=C(C)NC(C)=C(C(=O)OC(C)C)[C@@H]1c1cccc([N+](=O)[O-])c1	?	i	nt	?
CC(C)=CCc1c(O)cc2oc3c(CC=C(C)C)c(O)c(O)c(CC=C(C)C)c3c(=O)c2c1O	20.6µM	nt	i	?
COc1ccc(C(C)(NC(C)=O)c2nc(-c3cc(F)cc(F)c3)cs2)cc1 (stereo not drawn)	20.6µM	nt	i	16.4µM
CN(CC(=O)Nc1ccccc1Br)C(=O)c1cc(Cl)nc2ccccc12	i	i	i	i
O=C(C1=C[C@@H](c2ccc(Br)cc2)C[C@@H](OCCCCO)O1)N1CCN(Cc2ccccc2)CC1	5.8µM	i	i	6.5µM
COc1ccc(CSc2nc3ccncc3n2Cc2nc(-c3ccc(OC)c(OC)c3)oc2C)cc1	?	i	?	26µM
Cc1cc(C)cc(OCC(=O)NCC2(N(C)C)CCCCC2)c1	i	i	i	i
COc1ccc(/C=N/Nc2ncnc3sc4c(c23)CCCC4)cc1OC	16µM	i	i	?
CCCn1c(SCC(=O)NC2CCCC2)nnc1C(C)C	i	i	nt	i
c1ccc(C(c2ccccc2)c2noc(CN3CCN(C4CCCC4)CC3)n2)cc1	21µM	i	i	?
Cc1ccc2c(CN3CCN(S(=O)(=O)c4ccccc4C(F)(F)F)CC3)cc(=O)oc2c1C	23µM	i	i	?
COc1ccc(S(=O)(=O)Nc2cc(C(C)C)c(O)cc2C)cc1	?	i	i	?
COc1ccc(C(NC(C)=O)c2ccc3cccnc3c2O)c(OC)c1 (stereo not drawn)	2.9µM	i	i	3.7µM
CCC/C=C(\CCC)C(NC(=O)Oc1ccc(F)cc1)c1ccc(C(=O)OC)cc1 (stereo not drawn)	nt	i	nt	nt
COc1ccc(NC(=O)C2COc3ccccc3C2)cc1Cl (stereo not drawn)	16µM	i	?	18µM
Cc1ccc2cccc(OCC(=O)Nc3cccc(S(=O)(=O)N4CCCC4)c3)c2n1	16µM	i	i	21µM
Cc1ccc2cccc(OCCOCCOc3ccccc3Br)c2n1	21µM	i	i	?
COc1ccnc(Oc2ccccc2)c1C(N)=O	i	nt	nt	i
CC(=O)Nc1ccc(S(=O)(=O)N2CCCc3ccccc32)cc1	9.2µM	i	i	6.51µM
Cc1csc(SCC(=O)Nc2ccc(C)c(F)c2)n1	?	i	i	i
C=CCNC(=O)/C(C#N)=C\c1cc(Cl)c(OCC)c(OC)c1	?	i	i	?
CCOc1ccc(CCNC(=O)c2nn(C)c3c2CSc2ccccc2-3)cc1	?	i	i	16µM
O=C(COc1ccc2ccc(=O)oc2c1)Nc1ccc(N2CCOCC2)cc1	?	i	?	i
CC(O)CNC(=O)C(=O)Nc1c2c(nn1-c1ccc(Cl)cc1)CSC2 (stereo not drawn)	i	i	i	i
CCC(Sc1nc2cc3c(cc2c(=O)n1Cc1ccco1)OCO3)C(=O)Nc1cccc(OC)c1 (stereo not drawn)	?	i	i	?
CCC(CC)C(=O)Nc1nc2c(s1)CC(C)CC2 (stereo not drawn)	18µM	i	i	16µM
COc1cc(/C=C\c2ccc(OC)cc2OC)cc(OC)c1	?	nt	nt	7.5µM
